Results from PubChem BioAssay (EPA / NIEHS).
The source made the active and inactive calls. The calls were made as follows: active = hit-call score of the fitted dose curve at least 0.9, where 1 is the maximum; inactive = score below 0.9.

What follows are compounds tested on Forkhead box O3 (FOXO3), FOXO3 (gene 2309) (assay: LTEA_HepaRG_FOXO3: Life Technologies and Expression Analysis (LTEA) Assay for Forkhead box O3 (FOXO3) using HepaRG (AID 2283459)). Settings: mRNA level, 48 h; actives raise or lower the signal.
Description: LTEA_HepaRG is a cell based, multiplexed-readout assay that uses HepaRG, a human liver cell line, with measurements taken at 48 hours after chemical dosing on a 96-well plate.LTEA_HepaRG_FOXO3 is one of 102 assay component(s) measured in the LTEA HepaRG cell culture assay. It is a marker of Cell proliferation, survival, death.Data from the assay component LTEA_HepaRG_FOXO3 was analyzed into 1 endpoint. This assay endpoint, LTEA_HepaRG_FOXO3, was analyzed with bidirectional fitting relative to DMSO as the negative control and baseline of activity. Using a type of inducible reporter, measures of mRNA induction for gain or loss-of-signal activity can be used to understand regulation of transcription factor activity. To generalize the intended target to other relatable targets, this assay endpoint is annotated to the dna binding intended target family, where the subfamily is forkhead box protein.
A total of 1060 chemcials from the ToxCast library were tested in eight-point concentration-response experiments. Cell culture and cytotoxicity assays were conducted at Thermo Fisher Scientific's Custom Services facility (Madison, WI). A single lot of human HepaRG cells (Thermo Fisher Scientific, Frederick, MD) was used for the cell culture experiments. 96-well format collagen type I coated plates of human HepaRG cells were prepared using established methods. Briefly, cryopreserved HepaRG cells were thawed, plated at a density of approximately 100,000 cells/well in HepaRG Thaw, Plate, and General Purpose media (HPRG770, Thermo Fisher Scientific), and incubated for 48 hours. 0.5% DMSO was selected as vehicle control to balance the requisite need of DMSO in HepaRG cultures to maintain differentiation (for example, baseline metabolism, proportions of hepatocytes vs. cholangiocytes), while enabling further hepatic receptor pathway activation (for example, PXR and CAR) in response to chemical exposure. 48 hours after plating, the culture medium was replaced with HepaRG Serum-Free Incudtion Media. Cells were exposed to each test chemical in duplicate and maintained in CO2 incubators for another 48 hours. Chemical plates were thawed to room temperature and 200x concentrations of treatment groups were prepared. 8-point conentration-reponse curves were made with the highest exposure at 100 uM, followed by half-log dilutions, all in 0.5% DMSO. Each test plate contained variouse controls, induction positive controls (1mM phenobarbital), cytotoxicity positive controls ([…] aflatoxin B1), vehicle controls (0.5% DMSO), and total lysis controls (0.5% DMSO). Cell morphology images were taken using an Essen IncuCyte FLR automated microscope, with six 96-well plates imaged in about 24 minutes. Images were captured and exported and JPEG files. Spent culture media was transfered to black-well plates for the LDH assay, and remaining media was sorted at -80 C for later use. Cells were treated with RLT buffer and frozen until shipped for gene expression analysis. Total RNA was isolated from the cell suspension in 75 uL of Buffer RLT (Qiagen, Germantown, MD 20874) by Quintiles/Expression Analysis (Durham, NC) using a custom isolation procedure. Total RNA from each plate well was transferred to a preamplification plate. Fluidigm's 96.96 Dynamic ArrayTM (Fluidigm, Amsterdam, the Netherlands) technology was used for gene expression analyses by quantitative reverse transcription polymerase chain reaction (qRT-PCR, performed by Quintiles/Expression Analysis, Durham, NC)89. Standard TaqManTM Assays (Applied Biosystems/ThermoFisher Scientific, Foster City, CA) were used to assess the expression of 93 genes selected based on their selectivity and sensitivity to important hepatic receptors known to be modulated by environmental chemicals; importance in human hepatocyte functionality; and hepatotoxicity. […]

Row | SMILES | outcome | AC50
1 | OC1CCC(C2CCCCC2)CC1 (stereo not given) | inactive | 
2 | CCCCCCCCC(=O)O | inactive | 
3 | NC(=O)N1C(=O)C(C(=O)c2cc(Cl)cs2)c2cc(F)c(Cl)cc21 (stereo not given) |  | 35 µM (active)
4 | CC(=O)NC1(c2cccc(F)c2)CCN(CC[C@@]2(c3ccc(Cl)c(Cl)c3)CN(c3ccccc3)C(=O)CO2)CC1 | inactive | 
5 | O=C(O)c1ccccc1C(c1ccc(O)cc1)c1ccc(O)cc1 | inactive | 
6 | CCCOc1sc(C(=O)N2CCC(c3cc(CN)ccc3F)CC2)c(C)c1Br | inactive | 
7 | COCC(C)OCC(C)O (stereo not given) | inactive | 
8 | CC[C@H](c1ccc(O)cc1)[C@@H](CC)c1ccc(O)cc1 | inactive | 
9 | N#C[C@@H]1CC(F)(F)CN1C(=O)CNC1CC2CCC(C1)N2c1ncccn1 (stereo not given in full) | inactive | 
10 | CCCCCCCC(=O)O | inactive | 
11 | Cc1cc(C)c(O)c(C)c1 | inactive | 
12 | CCCCC(CC)COC(=O)CCCCC(=O)OCC(CC)CCCC (stereo not given) | inactive | 
13 | CC(C)(C)c1cccc(C(C)(C)C)c1O | inactive | 
14 | C=C(C)C(=O)OCCC(F)(F)C(F)(F)C(F)(F)C(F)(F)C(F)(F)C(F)(F)F | inactive | 
15 | CN(C)C=O | inactive | 
16 | CCc1nn(C2CCCCC2)c2cc(C3(C#N)CCC(C(=O)O)CC3)ccc12 (stereo not given) | inactive | 
17 | COc1ccc([N+](=O)[O-])cc1N | inactive | 
18 | c1ccc2cc3c(ccc4ccccc43)cc2c1 |  | 6.54 µM (active)
19 | OCCC(F)(F)C(F)(F)C(F)(F)C(F)(F)C(F)(F)C(F)(F)F | inactive | 
20 | Cc1cc(CCN2CCN(c3nsc4ccccc34)CC2)cc2c1NC(=O)CC2(C)C | inactive | 

Row | SMILES | outcome | AC50
21 | CCCCCCC(=O)O | inactive | 
22 | CN1CCN(c2ccccc2/C=C2\SCCN(c3ccc(Cl)c(Cl)c3)C2=O)CC1 |  | 69 µM (active)
23 | c1ccc2c(c1)Cc1ccccc1-2 | inactive | 
24 | CCCCOCCO | inactive | 
25 | CC(C)(C)CC(C)(C)c1ccc(O)c(-n2nc3ccccc3n2)c1 | inactive | 
26 | O=C(OCCOCCOC(=O)c1ccccc1)c1ccccc1 | inactive | 
27 | CCN(CC)CCNc1ccc(CNC=O)c2sc3ccc(OC)cc3c(=O)c12 |  | 50 µM (active)
28 | O=C(O)Cc1cc(I)c(Oc2cc(I)c(O)c(I)c2)c(I)c1 |  | 24.8 µM (active)
29 | CCC(=C(c1ccc(O)cc1)c1ccc(OCCN(C)C)cc1)c1ccccc1 | inactive | 
30 | c1ccc2c(c1)ccc1ccccc12 | inactive | 
31 | OCCC(F)(F)C(F)(F)C(F)(F)C(F)(F)C(F)(F)C(F)(F)C(F)(F)C(F)(F)F | inactive | 
32 | COC(=O)CCCCC(=O)OC | inactive | 
33 | CC(O)CO (stereo not given) | inactive | 
34 | CCCCCCCCOC(=O)CCCCCCCCC(=O)OCCCCCCCC | inactive | 
35 | Oc1cc2ccccc2c2ccccc12 | inactive | 
36 | CCOC(=O)CC(O)(CC(=O)OCC)C(=O)OCC | inactive | 
37 | Oc1cccc(O)c1 | inactive | 
38 | CCCCCCCCCCCCN1CCCC1=O | inactive | 
39 | CC[C@H](C)[C@@H](C(=O)O)n1sc2ccccc2c1=O | inactive | 
40 | CC1=C(/C=C/C(C)=C/C=C/C(C)=C/C(=O)O)C(C)(C)CCC1 | inactive | 
